Source: the supplement of paper PMC10338343
± gives the standard deviation.

system: MILI (PIWIL2) piRISC loaded with piRNA #1 (26 nt); test: pre-steady-state target cleavage rate (min^-1); guide: piRNA #1 5'p-UGAGGUAGUAGGUUGUAUAGUAUCCA; MIWI and MILI are mouse PIWI proteins and EfPiwi is from a freshwater sponge; tags in brackets are library labels; higher = faster piRNA-guided slicing of the target; conditions: auxiliary factor: 500 nM mouse GTSF1
Summary of the method: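 Reactions were run for 0–8 or 0–960 min at 33 °C in HEPES–potassium acetate buffer, combining 1 nM active affinity-purified piRISC with one synthetic guide, […] transcribed, DNA-blocked target RNA library and, in some cases, 500 nM GTSF1 partner protein. Sequencing of uncleaved targets followed, with normalisation to depth and to weakly complementary targets. Three trials were pooled, k3 was capped at 0.0001 min^-1, and the pre-steady-state cleavage rate was taken from a burst-and-steady-state fit.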
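Further: 1 nM active piRISC with 0.1 nM target library at 33 °C single turnover.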

Row | Sequence | pre-steady-state target cleavage rate
1 | GGAGACCUAUGUAUACAAGCUACUACCACA | 0.177 ± 0.017
2 | GGAGACCUUACUAUACUAGCUACUACCUCA | 0.171 ± 0.012
3 | GGAGACCUAUGUAUACAAGCUACUUCCUCA | 0.101 ± 0.013
4 | GGAGAGGAUUCUAUACAACCUACUACCACA | 0.113 ± 0.011
5 | GGAGACCUAUGAUAUGUACCUACUAGCUCA | < 0.0001
6 | GGAGACCUAUGUAUACAACCUACUACCUUCA | 0.0648 ± 0.0099
7 | GGAGUGGAUACAAAACAACCUACUACCUCA | 0.12 ± 0.0086
8 | GGAGACCUUAGUAUACAACCUACUACGUCA | 0.0155 ± 0.0047
9 | GGAGACCUAUCUAUACAUCCUACUACGUCA | 0.0773 ± 0.017
10 | GGAGACCUAUCUAUACAACCUUCUACCUCA | 0.00553 ± 0.0024
11 | GGAGACCUAUGAAUACUAGCUACUACCUCA | 0.00307 ± 0.002
12 | GGAGACCUAUCUAUACAACCAUCUACCUCA | 0.00428 ± 0.0031
13 | GGAGACCAAACUAUAGAACCUACUACCUCA | 0.13 ± 0.028
14 | GGAGACGAUACUUUUCAACCUACUACCUCA | 0.171 ± 0.011
15 | GGAGACCUAUGAUAUGAACGUUCUACCUCA | < 0.0001
16 | GGAGACCUAACUAUACAUCCUACAACCUCA | 0.246 ± 0.033
17 | GGAGACCUAUGAUAUGUUGCUACUACCUAA | < 0.0001
18 | GGAGACCUAUGAUAUGUACCUACAACCUGA | < 0.0001
19 | GGAGACCUAUCGUAUACAACCUACUACCUCA | 0.057 ± 0.011
20 | GGAGACCUAUGAAUACAAGCUACUUCCUCA | 0.0166 ± 0.0043
21 | GGAGACCUAAGUAUACAAGCUACUACCUCA | 0.124 ± 0.011
22 | GGAGACCAUACUAUACAUCCUAGUACCUCA | 0.0776 ± 0.018
23 | GGAGACCAUAGUAUACAACGUACUACCUCA | 0.0174 ± 0.0033
24 | GGAGACCAUACUAUACAACCUACUCACCUCA | 0.169 ± 0.015
